High-throughput results (PubChem BioAssay)
ClpP mod = qHTS Assay for Activators of ClpP; ATP-dependent Clp protease proteolytic subunit (Bacillus subtilis (strain 168)), P80244; purified B. subtilis ClpP, FRET peptide cleavage, 20 min; Potency, µM (top dose mostly 57.5 µM), inactives show top-dose activity change, negative = active; hit rate 1.9% among 340,000; AID 651965, 2013; active = well fitted falling curve with a large enough effect; inconclusive = small, poorly fitted or top-dose-only effect; inactive = no such curve, though single readings can be large or run the other way; also: potency is read from the fitted curve at half-maximal effect; the source files actives as falling curves though it sought activators and does not explain the sign; nearly all actives have a fitted effect of over 65% in size
Target sequence (P80244 whole entry, looked up): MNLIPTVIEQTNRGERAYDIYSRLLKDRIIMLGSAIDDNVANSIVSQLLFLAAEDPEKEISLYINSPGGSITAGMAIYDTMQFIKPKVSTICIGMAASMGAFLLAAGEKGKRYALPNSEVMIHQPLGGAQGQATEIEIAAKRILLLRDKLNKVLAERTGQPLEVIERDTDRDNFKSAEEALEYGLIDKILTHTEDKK
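Buffer: 100 mM Tris/HCl pH8, 100 mM KCl, 0.05% low protease BSA, 2.5% glycerol, 0.01% Tween-20. ClpP 10 microg/mL final; 20 min RT; delta FRET normalized to ADEP and DMSO controls.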
uPA generation = inhibitors of cell surface uPA generation | cell surface uPA generation assay, qHTS | Potency, µM (highest dose often 38.3 µM), for the others: top-dose activity change, negative = inhibition, most hits filed as inhibitors | hit rate 0.31% among 330,000 | AID 540303; active = well fitted inhibition curve with a large enough effect; inconclusive = small, poorly fitted or top-dose-only effect; inactive = no such curve, though single readings can be large or run the other way; tested in mouse RAW 264.7 cells; also: potency is read from the fitted curve at half-maximal effect; % is scaled to controls: 0 for no effect and ±100 for the full control effect; nearly all actives have a fitted effect of over 55% in size
Sfp inh = Sfp phosphopantetheinyl transferase inhibition; hit rate 3.5% among 310,000; Q9F4F7; Biochemical Sfp PPTase activity, qHTS; Potency, µM, without a hit: largest response in the series, negative = inhibition, usual class: inhibitors;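 also: the enzyme is Sfp with the accession as filed and its product quenches rhodamine fluorescence; potency is read from the fitted curve at half-maximal effect; 0% = enzyme reaction without inhibitor and -100% = no enzyme wells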
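Reaction rates are the 30-min fluorescence difference (ex 525, em 598 nm) in wells containing 15 nM Sfp, 5 uM rhodamine-CoA and 12.5 uM BHQ-2-YbbR at pH 7.6 with 10 mM MgCl2.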
TCR act = activates T cell receptor signaling | Potency, µM (series often up to 9.22 µM), for the others: top-dose activation of IL-2 secretion, hits mostly activators | primary human leukocytes, anti-CD3, IL-2 HTRF, 48 h | 330,000 tested, under 10 active; also: % of control where 0% means no effect
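Primary human leukocytes were stimulated with a-CD3 beads plus compounds for 48 hr without co-stimulation; secreted IL-2 was quantified by HTRF using a-IL-2-K (europium cryptate) and a-IL-2-d2, excited at 320nm with acceptor emission read at 665nm.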
* = called active by the depositor; u = inconclusive; x = no result shown; [ ] = another dose, or the depositor's remark. Only some compounds are listed: those with a hit (about 4.2% of all), similar ones and a draw of the others. Unless noted, calls follow the shape of the dose curve; as a rule, active = well fitted curve in the direction sought with a large enough effect; inconclusive = small, poorly fitted or top-dose-only effect, or another doubt; inactive = no such curve, though single readings can be large; an effect the other way counts as inactive or inconclusive.

SMILES	ClpP mod	uPA generation	Sfp inh	TCR act
CN=c1scc(-c2ccc(F)cc2)n1/N=C/c1ccc(O)c(O)c1	x	-13%	56µM*	0%
CCCCCCNC(=O)Nc1ccc(S(=O)(=O)Nc2ccc(CCNC[C@H](O)COc3ccc(O)cc3)cc2)cc1	x	x	25µM*	x
O=C(Cc1ccc(Br)cc1)Nc1cccc(S(=O)(=O)N2CCOCC2)c1	0%	5%	x	6%
Cn1c2ccc(F)cc2c2ncn(Cc3ccco3)c(=O)c21	25µM*	x	50µM*	-3%
O=C(CSc1nc2ccccc2o1)N/N=C/c1ccccc1	-1%	-11%	-2%	-9%
Nn1c(C2COc3ccccc3O2)n[nH]c1=S (stereo not given)	2%	10%	7.1µM*	4%
COc1ccc(CN2CCN(Cc3ccc(C(F)(F)F)cc3)CC2)c(OC)c1	-1%	8%	71µM*	4%
COc1cccc(NC(=O)Cn2c(=O)n(Cc3ccc(C(=O)NCc4ccc5c(c4)OCO5)cc3)c(=O)c3ccccc32)c1	4%	x	x	x
COc1ccc(CC(=O)N(Cc2ccccc2)c2ccc(C)cc2)cc1S(=O)(=O)N1CCOCC1	25µM*	-5%	x	1%
COC(=O)c1ccccc1NC(=O)c1cccc(NC(=O)c2ccc(Br)o2)c1C	-5%	-12%	13%	-3%
COc1ccc(OC)c(S(=O)(=O)N(C(C)=O)c2ccc3oc(=O)sc3c2)c1	x	10%	45µM*	0%
COc1cccc2sc(=NC(=O)CCS(=O)(=O)c3ccc(C)cc3)n(C)c12	3.2µM*	-2%	x	8%
N#Cc1c2c(c(=S)n(-c3ccccc3)c1N)CCCC2	0%	-7%	32µM*	9%
CCCN(CC1CC1)c1nc(N)c2c(N)nc(OC)cc2c1C#N	25µM*	-6%	-1%	-2%
COc1ccc(-c2cc(-c3ccccc3)nc(SCC(=O)Nc3ccccc3C)c2C#N)cc1	-20%	x	x	x
CCc1ccc(Nc2n[n+](-c3ccccc3)c(-c3cc(OC)c(OC)cc3Br)s2)cc1	1%	-11%	-8%	-4%
O=C(NCc1ccc(F)cc1)c1cc(-c2cccs2)on1	3%	x	45µM*	x
CC(C)COP(=O)(c1ccc(N(C)C)cc1)C(O)c1ccccn1 (stereo not given)	-2%	1%	79µM*	4%
COc1ccc(N2CN=C3SCC(=O)N3C2)cc1	-1%	-7%	12%	-2%[46.1 µM]
Cc1ccc(C)c(C(=O)OCC(=O)Nc2ccc(N3CCOCC3)cc2)c1	-2%	4%	7%	-30%
Fc1ccccc1/C=N/n1c(C2CCCCC2)n[nH]c1=S	1%	6%	u	8%
N[C@H](Cc1ccc(Cl)cc1)C(=O)O	x	x	-28%	x
COc1ccccc1C(c1nnnn1CC1CCCO1)N1CCC(C(N)=O)CC1 (stereo not given)	-1%	-10%	21%	-3%[46.1 µM]
Nc1nc(NCCCN2CCOCC2)nc(Nc2cccc(F)c2)c1[N+](=O)[O-]	x	2%	15%	0%
CCCN1CNc2c(c(=O)[nH]c(=S)n2CCc2ccc(Cl)cc2Cl)C1	-3%	x	x	x
SMILES	ClpP mod	uPA generation	Sfp inh	TCR act
CC(=O)OCC(NC(=O)C(C)NC(=O)OC(C)(C)C)C1OC(n2ccc(=O)[nH]c2=O)C(OC(C)=O)C1OC(C)=O (stereo not given)	x	x	-16%	x
CSC1CCCCC1(O)CSc1nc2c(cc1C#N)CCCC2 (stereo not given)	-3%	4%	50µM*	4%
CCCCC[C@H](O)C/C=C1/C(=O)C=C[C@@H]1C/C=C\CCCC(=O)O	x	x	-12%	x
S=c1c2c(nc3nc[nH]n13)CCC2	-2%	17%	14µM*	5%
COCCNC(=O)Cc1ccc(Br)cc1	-1%	3%	-4%	-1%
COc1ccc(-c2oc3ccc(-c4cc(OC)c(OC)c(OC)c4)cc3c2-c2ccc(OC)nc2)cc1	4%	6%	-21%	-5%
C[C@@H]1CCN(C(=O)[C@H](CCCNC(=N)N)NS(=O)(=O)c2cccc3c2NC[C@H](C)C3)[C@@H](C(=O)O)C1	x	x	6%	x
CCC(=NCc1ccccc1)C1=C(O)C(C(=O)OC)C(C)(C)CC1=O (stereo not given)	3.2µM*	2%	-1%	1%
c1ccc(-c2cc3c(N4CCOCC4)ncnc3s2)cc1	28µM*	5%	0%	1%
CN(C)CCN(C(=O)c1ccc(C(=O)c2ccccc2)cc1)c1nc2cc3c(cc2s1)OCCO3	-1%	2%	u	-4%
CC[C@H](C)[C@H](NC(=O)[C@H](Cc1cnc[nH]1)NC(=O)[C@@H](NC(=O)[C@H](CCCNC(=N)N)NC(=O)[C@H](CCCCN)NC(=O)[C@H](CCCNC(=N)N)NC(=O)[C@H](CCCCN)NC(=O)[C@@H](N)CC(N)=O)[C@@H](C)CC)C(=O)NCC(=O)N1CCC[C@H]1C(=O)NCC(=O)N[C@@H](CCCNC(=N)N)C(=O)N[C@@H](C)C(=O)N[C@@H](Cc1ccccc1)C(=O)N[C@@H](Cc1ccc(O)cc1)C(=O)N[C@H](C(=O)N[C@H](C(=O)N[C@@H](CCCCN)C(=O)N[C@@H](CC(N)=O)C(=O)N[C@H](C(=O)N[C@H](C(=O)NCC(=O)N[C@H](C(=O)N[C@H](C(=O)N[C@@H](CS)C(=O)O)[C@@H](C)CC)[C@@H](C)O)[C@@H](C)CC)[C@@H](C)CC)[C@@H](C)O)[C@@H](C)O	x	x	-14%	x
Cc1ccc(NC(N)=S)cc1C	28µM*	-8%	19%	-5%[46.1 µM]
